The nature of test [1]: TOX21_p53_BLA_p2_viability: Viability Assessment in the Tox21 HCT-116 p53 Agonism Beta-lactamase Assay, Phase 2 (AID 2283591).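 Note: actives lower the ATP signal meaning cytotoxicity.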 In a few lines: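 HCT116 p53-bla cells, 4000/well, dosed after 5 h plating (217-fold dilution of DMSO stocks) and incubated 16 h at 37C. Viability taken as cellular ATP by CellTiter-Glo luminescence after 30 min RT; signal loss marks cytotoxicity.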

The target of test [2] is Cellular tumor antigen p53 (Homo sapiens) (UniProt P04637). As to the kind of experiment: TOX21_p53_BLA_p2_ratio: Tox21 HCT-116 p53 Agonism Beta-lactamase Assay, Ratio, Phase 2 (AID 2283592). In a few lines:
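Ratio endpoint: beta-lactamase cleavage of CCF4-AM, blue (460 nm) over green (530 nm). HCT116 reporter line; 16 h treatment, 37C; substrate 2 h RT.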

The nature of test [3]: TOX21_p53_BLA_p3_viability: Viability Assessment in the Tox21 HCT-116 p53 Agonism Beta-lactamase Assay, Phase 3 (AID 2283593).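 Note: cells exposed to compound for 16 h before reading.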 In a few lines: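 HCT116 cells, 4000/well, dosed 5 h after plating by pin transfer (217-fold dilution from DMSO stock) and incubated 16 h at 37C, 5% CO2. Viability read as ATP luminescence with CellTiter-Glo after 30 min at room temperature.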
Test [4] deals with Cellular tumor antigen p53 (Homo sapiens) (UniProt P04637). As to the kind of experiment: TOX21_p53_BLA_p3_ratio: Tox21 HCT-116 p53 Agonism Beta-lactamase Assay, Ratio, Phase 3 (AID 2283596). In a few lines:
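Cells were seeded at 4000/well, rested 5 h at 37C, then dosed with DMSO compound solutions (217-fold dilution) for 16 h. CCF4-AM substrate was loaded for 2 h at room temperature, and the 460/530 nm emission ratio was fitted for gain of signal versus DMSO.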

Test [5] can be described thus: TOX21_p53_BLA_p4_viability: Viability Assessment in the Tox21 HCT-116 p53 Agonism Beta-lactamase Assay, Phase 4 (AID 2283597).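 Note: hits lower the luminescence signal meaning cytotoxicity.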 In a few lines: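 Cytotoxicity was inferred from loss of CellTiter-Glo luminescence. HCT116 cells had been dosed with compounds after 5 h plating, incubated 16 h at 37C and 5% CO2, and exposed to the CCF4-AM substrate for 2 h.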
In test [6] the target is Cellular tumor antigen p53 (Homo sapiens) (UniProt P04637). Put plainly: TOX21_p53_BLA_p5_ratio: Tox21 HCT-116 p53 Agonism Beta-lactamase Assay, Ratio, Phase 5 (AID 2283599). In a few lines: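 HCT-116 p53-bla cells (4000/well) plated 5 h, dosed with compound (217-fold DMSO dilution) for 16 h at 37 C; CCF4-AM substrate 2 h at room temperature. Activity is the 460/530 nm emission ratio (405 nm excitation), fitted in gain-of-signal direction versus DMSO.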

Test [7] has the same target. As to the kind of experiment: TOX21_p53_BLA_p4_ratio: Tox21 HCT-116 p53 Agonism Beta-lactamase Assay, Ratio, Phase 4 (AID 2283601). In a few lines:
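HCT-116 p53 beta-lactamase reporter cells (4000/well) preincubated 5 h, then compound (217-fold dilution of DMSO stock) for 16 h at 37C. CCF4-AM substrate added 2 h at room temperature; 460/530 nm emission ratio fitted upward versus DMSO.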

Test [8] concerns the target PGR (gene 5241) (UniProt P06401). Put plainly: TOX21_PR_BLA_Followup_Antagonist_ratio: Tox21 HEK293 Progesterone Receptor (PR) Antagonism Beta-lactamase Follow-Up Assay, Ratio (AID 2283934). In a few lines: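 Read-out: blue/green beta-lactamase FRET ratio (cleaved ch2 over uncleaved ch1), fitted relative to DMSO baseline. Cells: PR-UAS-bla HEK293T, GAL4-UAS reporter, stimulated with 1 nM R5020 final; 16 hr compound exposure, 37C.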

Test [9] in a line: TOX21_PR_BLA_Followup_Antagonist_viability: Viability Assessment in the Tox21 HEK293 Progesterone Receptor (PR) Antagonism Beta-lactamase Follow-Up Assay (AID 2283936).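 Note: cells exposed to compound with R5020 agonist for 16 h; hits lower the luminescence signal meaning cytotoxicity.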 In a few lines:
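PR-UAS-bla HEK293T cells in medium with 2% charcoal-stripped FBS were treated with compounds plus R5020 for 16 hr at 37C. After the beta-lactamase read, CellTiter-Glo was added to the same wells and luminescence read after 30 min at room temperature.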

Test [10] is described as follows: TOX21_PR_LUC_Followup_Antagonist_viability: Viability Assessment in the Tox21 HEK293 Progesterone Receptor (PR) Antagonism Luciferase Follow-Up Assay (AID 2283940). The gist of the method: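 Read-out: CellTiter-Glo ATP luminescence, loss of signal taken as reduced viability. Cells: HEK293-PR-A-luc, 3,000/well, 5 h settling, then 16 h compound exposure at 37C, 0% CO2.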

Test [11] can be described thus: TOX21_PR_LUC_Followup_Agonist_viability: Viability Assessment in the Tox21 HEK293 Progesterone Receptor (PR) Agonism Luciferase Follow-Up Assay (AID 2283941).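 Note: loss of signal means cytotoxicity so actives lower viability.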 The gist of the method:
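Cytotoxicity counter-screen: ATP content by CellTiter-Glo luminescence, loss of signal = reduced viability. HEK293-PR-A-luc, 3,000 cells/well, compound exposure 16 h, 37C.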

For test [12], the target named is Thyroid hormone receptor alpha (Rattus norvegicus) + Thyroid hormone receptor beta (Rattus norvegicus) (UniProt P18113+P63059). Put plainly: TOX21_TR_LUC_GH3_Antagonist_Followup: Tox21 GH3 Thyroid Hormone Receptor Antagonism Luciferase Follow-Up Assay (AID 2283942). The gist of the method:
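Luminescence read-out (ONE-Glo, 30 min at room temperature) in GH3 reporter cells challenged with 1.0 nM T3 final. Compounds ran at 92 uM to 5nM over 15 concentrations for 24 h; DMSO served as negative control and baseline.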

Test [13] is described as follows: TOX21_TRB_BLA_Antagonist_Followup_viability: Viability Assessment in the Tox21 Thyroid Hormone Receptor beta Antagonism Beta-lactamase (BLA) Follow-Up Assay (AID 2283961). In a few lines:
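HEK293T cells stably expressing GAL4-DBD/human TRβ-LBD with UAS-bla reporter, 3,000 cells/well in phenol red-free DMEM, 2% charcoal-stripped FBS. Compounds at 11 concentrations in triplicate, 18 h at 37C/5% CO2; viability by CellTiter-Glo luminescence after 30 min at room temperature.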

A further test deals with THRB (gene 7068) (UniProt P10828). Put plainly: TOX21_TRB_COA_Antagonist_Followup_ratio: Tox21 Thyroid Hormone Receptor beta Antagonism through Coactivator Recruitment Follow-Up Assay, Ratio (AID 2283967). The gist of the method: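 GST-TRb LBD 5.0 nM + 0.10% BSA, compound added; fluorescein-SRC-2 peptide 200 nM, Tb-anti-GST Ab 2 nM. TR-FRET, ex 340 / em 520:495 ratio. Norm: DMSO 0%, T3 100%.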

Test [14] has as its target Retinoic acid receptor RXR-alpha (Homo sapiens) (UniProt P19793). Put plainly: TOX21_TR_RXR_BLA_Antagonist_Followup_ratio: Tox21 Thyroid Hormone Receptor beta Retinoid X Receptor alpha (RXRa) Antagonism Beta-lactamase (BLA) Follow-Up Assay, Ratio (AID 2283972). In a few lines: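 RXRa-UAS-bla HEK293T cells in phenol red-free DMEM with 2% charcoal-stripped FBS; compounds at 11 concentrations in triplicate, 16 h at 37C. LiveBLAzer FRET-B/CCF4-AM substrate 2 h at room temperature; read as 460:530 nm ratio versus DMSO.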

A short description of test [15]: TOX21_p53_BLA_p5_viability: Viability Assessment in the Tox21 HCT-116 p53 Agonism Beta-lactamase Assay, Phase 5 (AID 2283600). The gist of the method: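 Luciferase-coupled ATP quantitation of cells treated for 16 h (37C, 5% CO2) with test chemicals delivered in DMSO via a 217-fold dilution; 4000 cells/well; reagent incubated 30 min at room temperature before luminescence reading.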

Test [16] has as its target PGR (gene 5241) (UniProt P06401). As to the kind of experiment: TOX21_PR_BLA_Followup_Agonist_ratio: Tox21 HEK293 Progesterone Receptor (PR) Agonism Beta-lactamase Follow-Up Assay, Ratio (AID 2283933). The gist of the method:
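Read-out: ratio of cleaved (ch2) to uncleaved (ch1) beta-lactamase substrate fluorescence, gain-of-signal relative to DMSO baseline. Cells: PR-UAS-bla HEK293T, 2% charcoal-stripped FBS; compound exposure 16 hr, 37C; substrate 2 hr, RT.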

The target is the same in test [17]. As to the kind of experiment: TOX21_PR_LUC_Followup_Agonist: Tox21 HEK293 Progesterone Receptor (PR) Agonism Luciferase Follow-Up Assay (AID 2283937; active = hit-call score of the fitted dose curve at least 0.9, where 1 is the maximum; inactive = score below 0.9). The gist of the method:
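Luminescence read-out (ONE-Glo, 30 min at room temperature) of PR-driven luciferase in HEK293-PR-A-luc cells after 16 h compound exposure at 37C; gain of signal fitted relative to DMSO baseline.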

Values joined by “and” are separate entries in the source; they are usually repeats but may differ in a detail not shown here. Equal entries are not always repeated. Results filed as inconclusive are left out. Active and inactive are the calls of the source. Rule for the calls, unless noted: active = hit-call score of the fitted dose curve at least 0.9, where 1 is the maximum; inconclusive = response in the unintended direction; inactive = score below 0.9.

The text below walks through data of PubChem BioAssay (EPA / NIEHS).

Chain of Cellular tumor antigen p53 (Homo sapiens) (P04637 whole entry, looked up): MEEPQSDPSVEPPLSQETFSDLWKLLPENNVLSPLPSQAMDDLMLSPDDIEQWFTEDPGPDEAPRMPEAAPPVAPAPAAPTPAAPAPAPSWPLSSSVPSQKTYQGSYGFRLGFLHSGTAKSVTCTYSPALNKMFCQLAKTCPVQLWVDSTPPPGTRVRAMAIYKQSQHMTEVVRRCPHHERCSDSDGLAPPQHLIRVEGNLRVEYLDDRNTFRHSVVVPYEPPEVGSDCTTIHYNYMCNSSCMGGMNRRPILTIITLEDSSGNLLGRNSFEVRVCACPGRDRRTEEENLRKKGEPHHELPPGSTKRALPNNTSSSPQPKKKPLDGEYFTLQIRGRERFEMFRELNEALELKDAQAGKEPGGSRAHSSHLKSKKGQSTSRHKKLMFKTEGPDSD
Chain of PGR (gene 5241) (P06401 whole entry, looked up, the tested form may be a part): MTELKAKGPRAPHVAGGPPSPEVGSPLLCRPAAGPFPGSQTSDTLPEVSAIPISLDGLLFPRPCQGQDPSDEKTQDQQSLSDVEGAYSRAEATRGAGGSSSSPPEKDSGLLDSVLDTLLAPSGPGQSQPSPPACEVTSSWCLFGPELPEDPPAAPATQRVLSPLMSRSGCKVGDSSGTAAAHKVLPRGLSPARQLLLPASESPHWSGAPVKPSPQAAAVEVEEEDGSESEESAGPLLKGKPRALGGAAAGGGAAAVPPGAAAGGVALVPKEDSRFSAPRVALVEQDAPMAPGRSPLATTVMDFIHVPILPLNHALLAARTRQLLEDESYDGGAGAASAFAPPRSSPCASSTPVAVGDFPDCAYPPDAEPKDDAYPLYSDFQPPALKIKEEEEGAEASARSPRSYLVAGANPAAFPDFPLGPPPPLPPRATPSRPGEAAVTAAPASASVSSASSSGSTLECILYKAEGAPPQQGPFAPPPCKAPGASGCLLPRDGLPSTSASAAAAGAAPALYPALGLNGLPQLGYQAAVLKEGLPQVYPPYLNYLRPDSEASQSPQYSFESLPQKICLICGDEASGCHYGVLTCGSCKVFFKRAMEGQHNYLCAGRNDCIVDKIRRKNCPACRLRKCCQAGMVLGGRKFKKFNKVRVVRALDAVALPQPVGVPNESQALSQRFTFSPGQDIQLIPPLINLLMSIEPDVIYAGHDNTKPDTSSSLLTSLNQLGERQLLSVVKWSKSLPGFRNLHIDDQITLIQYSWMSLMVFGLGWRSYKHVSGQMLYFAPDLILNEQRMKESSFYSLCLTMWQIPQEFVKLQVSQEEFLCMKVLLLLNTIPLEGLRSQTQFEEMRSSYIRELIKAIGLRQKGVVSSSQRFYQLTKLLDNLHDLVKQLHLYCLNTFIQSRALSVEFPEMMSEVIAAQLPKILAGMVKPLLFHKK
Chain of Retinoic acid receptor RXR-alpha (Homo sapiens) (P19793 whole entry, looked up): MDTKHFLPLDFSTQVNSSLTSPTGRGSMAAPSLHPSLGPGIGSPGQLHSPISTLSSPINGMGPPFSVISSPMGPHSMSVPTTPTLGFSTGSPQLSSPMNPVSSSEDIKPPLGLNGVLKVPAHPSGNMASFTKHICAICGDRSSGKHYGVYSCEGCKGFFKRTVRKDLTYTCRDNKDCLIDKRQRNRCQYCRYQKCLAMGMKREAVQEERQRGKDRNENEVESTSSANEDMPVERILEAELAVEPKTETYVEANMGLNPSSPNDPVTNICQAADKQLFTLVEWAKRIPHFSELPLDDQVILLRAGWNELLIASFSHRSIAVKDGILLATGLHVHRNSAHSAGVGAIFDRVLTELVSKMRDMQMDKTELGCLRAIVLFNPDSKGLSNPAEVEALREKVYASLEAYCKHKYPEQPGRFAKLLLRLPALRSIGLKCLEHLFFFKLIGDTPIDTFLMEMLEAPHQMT
Chain of THRB (gene 7068) (P10828 whole entry, looked up, the tested form may be a part): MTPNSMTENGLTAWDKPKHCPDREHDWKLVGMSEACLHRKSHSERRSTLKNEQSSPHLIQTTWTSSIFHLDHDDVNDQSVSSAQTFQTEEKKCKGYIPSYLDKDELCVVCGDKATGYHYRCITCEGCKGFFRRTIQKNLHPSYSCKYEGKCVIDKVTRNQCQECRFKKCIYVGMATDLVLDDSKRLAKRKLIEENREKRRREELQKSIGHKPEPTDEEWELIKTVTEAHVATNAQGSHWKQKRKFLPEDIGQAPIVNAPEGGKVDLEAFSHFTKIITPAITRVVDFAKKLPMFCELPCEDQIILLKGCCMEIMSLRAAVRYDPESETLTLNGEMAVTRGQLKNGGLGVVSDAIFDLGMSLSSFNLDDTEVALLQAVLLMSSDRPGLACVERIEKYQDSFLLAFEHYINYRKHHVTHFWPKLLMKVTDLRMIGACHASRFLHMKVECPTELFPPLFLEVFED

Regarding `C=CC[C@]1(O)CC[C@H]2[C@@H]3CCC4=CC(=O)CCC4=C3C=C[C@@]21C`, the compound was classed as inactive in test [1], in [2], in test [3], in test [4], in test [5] and in [6]. Moreover, the outcome (in test [7]; with PGR (gene 5241) [8]; in [9]; in test [10]; in [11]; in test [12]) was inactive. The call (in [13]; with THRB (gene 7068); in test [14]) was inactive.
With `Oc1cc(Cl)cc(Cl)c1`, the call in [1], in [3], in [4], in test [5] and in test [7] was inactive. The AC50 – broadly, the concentration at which the activity in the assay is half-maximal – was 79 µM (active) in [2] and 85.2 µM (active) in test [6].
`COc1cc(N)c(Cl)cc1C(=O)NC1CN2CCC1CC2` (stereo unspecified): the call in test [1], in [2], in [3], in [4], in [5] and in test [7] was inactive.
Take `CCOC(=O)C1(c2ccccc2)CCN(CCC(C#N)(c2ccccc2)c2ccccc2)CC1`: the call (in test [1]; in test [3]; in test [5]; in test [15]; in the test with PGR (gene 5241) [16]; in test [9]) was inactive. In addition, the compound was called inactive (with PGR (gene 5241) [17]; in [11]). In addition, the AC50 in [2] was 16.3 µM (active) and 6.96 µM (active); in test [4], 41.6 µM (active) and 7.95 µM (active); in test [6] it was 56.4 µM (active) and 23.9 µM (active); in [7], 43.7 µM (active) and 8.27 µM (active); with PGR (gene 5241) [8] it was 13.7 µM (active).
As to `O=NN1CCN(N=O)CC1`, the outcome in test [1], in [2], in test [3], in test [4], in [5] and in test [15] was inactive. The result in test [7] was inactive.
As to `O=[Se]=O`, the concentration at half-maximal activity (AC50) in test [1] was 16.1 µM (active); in test [2] it was 2.8 µM (active); in [3] it was 7.66 µM (active); in test [4], 777 nM (active); in test [5], 21 µM (active); in [7] it was 4.23 µM (active). The outcome in test [6] was inactive.
Consider `C[C@]12C[C@H]3S[C@H]3C[C@@H]1CC[C@@H]1[C@@H]2CC[C@]2(C)[C@@H](O)CC[C@@H]12`, for which the call in test [1], in test [2], in test [3], in test [4], in test [5] and in test [15] was inactive.
`CN[C@@H]1C[C@@H](c2ccc(Cl)c(Cl)c2)c2ccccc21`: the result in test [1], in [2], in [3], in test [4], in test [6] and in test [15] was inactive. The outcome in test [7] was inactive. In test [5], the half-maximal activity concentration (AC50) is 33.9 µM (active).
For `ClC(Br)Br`, the compound was classed as inactive in test [1], in test [2], in test [3], in test [4], in [5] and in test [6]. In [7], the outcome was inactive.
